{"source": "PubChem BioAssay AID2098", "about": "(Broad Institute, 2009)", "note": "Among all 300,000 compounds or so, about 2,300 (0.77%) were called active. The entries come from a sample that favours actives as a whole. Unmarked numbers belong to inactive results.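 The calls were made as follows: active = more than half of replicate wells show activity change below -50%, luminescence cut by over half; inconclusive = some wells, but at most half, below -50%; inactive = no replicate well below -50%.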", "data": [{"assay": "HSF1 inhibitors in luciferase reporter cells, primary screen, cell-based, NIH3T3, luminescence (AID 2098);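 also: luciferase reports HSF-1 transcriptional activity via heat shock element; 0% = median of DMSO wells and -100% = zero luminescence signal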", "settings": "NIH3T3-HGL HSE-luciferase, MG132-induced, luminescence 8 h; active compounds read low; screened at 7.5 µM (by protocol)", "values": [{"smiles": "CC(=O)c1c(C)[nH]c(C(=O)COC(=O)CCOc2ccc(C)cc2)c1C", "activity change, negative = inhibition": "5.07%"}, {"smiles": "CC(=NCc1ccco1)c1c(C(F)(F)F)[nH]n(-c2nc3ccccc3s2)c1=O", "activity change, negative = inhibition": "-32.4%"}, {"smiles": "CCOc1ccc(C(=O)Nc2cc(Cl)ccc2-n2cncn2)cc1OC", "activity change, negative = inhibition": "-3.95%"}, {"smiles": "C/C(=N\\NC(=O)CC(C)C)c1c(C(F)(F)F)[nH]n(-c2nc3ccccc3s2)c1=O", "activity change, negative = inhibition": "-6.15%"}, {"smiles": "CCCc1nc(-c2ccccc2O)n(-c2ccccc2)n1", "activity change, negative = inhibition": "-81.9% (active)"}, {"smiles": "Cc1ccc(S(=O)(=O)CC(=O)Nc2nnc(C)s2)cc1", "activity change, negative = inhibition": "-2.63%"}, {"smiles": "COc1ccc(-c2nc(-c3ccccc3)no2)c(OC)c1", "activity change, negative = inhibition": "-66.8% (active)"}, {"smiles": "COc1cccc(CN(C)CC2CCCN(CCc3ccc(Cl)cc3)C2)c1OC", "note": "(stereo not drawn)", "activity change, negative = inhibition": "-81.7% (active)"}, {"smiles": "Cc1ccc(C)c(OCCC(=O)Nc2cccc(S(=O)(=O)N3CCCC3)c2)c1", "activity change, negative = inhibition": "3.66%"}, {"smiles": "CC(C)C(=O)N1c2ccccc2NC2=C(C(=O)CCC2)C1c1ccc(N(C)C)cc1", "note": "(stereo not drawn)", "activity change, negative = inhibition": "-60.9% (active)"}, {"smiles": "COc1cccc(OC)c1C(=O)Nc1sc2c(c1C(N)=O)CCCC2", "activity change, negative = inhibition": "-3.68%"}, {"smiles": "O=C(Cc1ccc(Br)cc1)NCCc1ccccc1", "activity change, negative = inhibition": "3.74%"}, {"smiles": "Cc1ccc(CS(=O)(=O)c2ncc(Cl)c(C(=O)Nc3nnc(C)s3)n2)cc1", "activity change, negative = inhibition": "-63.4% (active)"}, {"smiles": "CC(C)N(Cc1nnc(-c2ccc(Cl)cc2)o1)C(=O)C1=COCCO1", "activity change, negative = inhibition": "-0.126%"}, {"smiles": "O=C(Nc1c(Br)cc2c(c1Br)Cc1ccccc1-2)C(F)(F)F", "activity change, negative = inhibition": "-5.38%"}, {"smiles": "COc1ccc(S(=O)(=O)N2CCCCC2)cc1NC(=O)c1cc([N+](=O)[O-])ccc1N1CCOCC1", "activity change, negative = inhibition": "-3.7%"}, {"smiles": "Cc1ccc(C)c(OCCC(=O)OCC(=O)c2ccc3c(c2)NC(=O)CO3)c1", "activity change, negative = inhibition": "1.77%"}, {"smiles": "COc1ccccc1Cc1nc(-c2ccc(C)cc2)no1", "activity change, negative = inhibition": "12%"}, {"smiles": "CCCCn1c(N)c(N(CC(C)C)C(=O)c2ccc(Br)o2)c(=O)[nH]c1=O", "activity change, negative = inhibition": "4.02%"}, {"smiles": "Cc1cc(C)c(SCCc2ccncc2)c(C)c1", "activity change, negative = inhibition": "-16.4%"}, {"smiles": "CCCCn1c(N)c(N(CC)C(=O)c2ccc(N(C)S(=O)(=O)c3ccc(C)cc3)cc2)c(=O)[nH]c1=O", "activity change, negative = inhibition": "-4.56%"}, {"smiles": "Cc1cc(C(=O)CCl)c(C)n1CC1COc2ccccc2O1", "note": "(stereo not drawn)", "activity change, negative = inhibition": "19.5%"}, {"smiles": "COCCN1C=C2C(=O)C(C)(OC(=O)C3CCCC3)C(=O)C=C2C=C1c1ccsc1", "note": "(stereo not drawn)", "activity change, negative = inhibition": "0.381%"}, {"smiles": "O=S(=O)(Nc1ccc(-c2ccc(N3CCOCC3)nn2)cc1)c1cc(Cl)ccc1Cl", "activity change, negative = inhibition": "11.6%"}, {"smiles": "CCOc1ccc(C2=CC(c3ccccc3)n3ncnc3N2)cc1", "note": "(stereo not drawn)", "activity change, negative = inhibition": "-4.36%"}, {"smiles": "O=C(NCCCN1CCCC1=O)c1ccc(S(=O)(=O)Nc2ccccc2)cc1", "activity change, negative = inhibition": "4.74%"}, {"smiles": "CCC1Nc2ncnc(N3CCN(c4ccccc4)CC3)c2N(Cc2ccc(Cl)cc2)C1=O", "note": "(stereo not drawn)", "activity change, negative = inhibition": "11.2%"}, {"smiles": "Cc1ccnc(NS(=O)(=O)c2ccc(NC(=O)c3ccc(S(=O)(=O)N(C)C)cc3)cc2)n1", "activity change, negative = inhibition": "1.75%"}, {"smiles": "C/C(=N\\Nc1nncc2ccccc12)c1ccc(Cl)c([N+](=O)[O-])c1", "activity change, negative = inhibition": "-54.9% (active)"}, {"smiles": "C/C(=C/C(=O)N1CCN(C)CC1)C(=O)O", "activity change, negative = inhibition": "-83.7% (active)"}, {"smiles": "CCc1cccc(NC(=O)COC(=O)C2CCN(c3ccc(C(F)(F)F)cn3)CC2)c1", "activity change, negative = inhibition": "-4.52%"}, {"smiles": "CN1CCN(S(=O)(=O)c2ccc(Nc3ccc(F)cc3)nc2)CC1", "activity change, negative = inhibition": "-3.3%"}, {"smiles": "Nc1cccnc1Sc1ccccc1", "activity change, negative = inhibition": "-0.323%"}, {"smiles": "Cc1ccc(NC(=O)CSc2nc(=O)n(CCN(C)C)c3c2CCCC3)c(C)c1", "activity change, negative = inhibition": "-5.63%"}, {"smiles": "COc1cc2c(cc1OC)C(Cc1cc(OC)c(OC)cc1[N+](=O)[O-])=NCC2", "activity change, negative = inhibition": "-5.53%"}, {"smiles": "COC(=O)c1nc(NC(=O)c2ccc(Cl)cc2)n[nH]1", "activity change, negative = inhibition": "-3.56%"}, {"smiles": "Cc1nn(-c2ccccc2)c(-n2cccc2)c1C(=O)O", "activity change, negative = inhibition": "-12.1%"}, {"smiles": "COc1cccc(CNC(=O)CCCC(=O)Nc2cccc([N+](=O)[O-])c2)c1", "activity change, negative = inhibition": "-0.854%"}, {"smiles": "O=C(CCCN=C1NS(=O)(=O)c2ccccc21)OCC(=O)c1ccc(F)c(F)c1", "activity change, negative = inhibition": "-2.57%"}, {"smiles": "CN(C)S(=O)(=O)c1cccc(NC(=O)Cc2ccsc2)c1", "activity change, negative = inhibition": "5.64%"}, {"smiles": "O=C(NCc1ccccc1)c1onc(CSc2ccncc2)c1C(=O)NCc1ccccc1", "activity change, negative = inhibition": "-22.7%"}, {"smiles": "COc1cc(SC)ccc1C(=O)Nc1nc(C)cs1", "activity change, negative = inhibition": "-63.8% (active)"}, {"smiles": "Cc1cccc(N2CCN(C(c3ccccc3)c3nnnn3CC3CCCO3)CC2)c1C", "note": "(stereo not drawn)", "activity change, negative = inhibition": "-61% (active)"}, {"smiles": "CC(C)(CCl)C(=O)Nc1ccc(Sc2ccc(F)cc2)cc1", "activity change, negative = inhibition": "6.39%"}, {"smiles": "CN(c1ccc2nc3ccccc3c(=O)n2n1)C1CCCCC1", "activity change, negative = inhibition": "-86.8% (active)"}, {"smiles": "O=C(NCc1ccccc1Cl)C1CCN(c2ncnc3c2nc2n3CCCCC2)CC1", "activity change, negative = inhibition": "-6.69%"}, {"smiles": "Cc1ccc(NC(=O)/C(=C/c2ccc([N+](=O)[O-])cc2)NC(=O)c2ccccc2)cc1", "activity change, negative = inhibition": "-1.77%"}, {"smiles": "CCCc1c(C(=O)Nc2ccc(F)cc2)cnn1-c1ccccc1", "activity change, negative = inhibition": "6.52%"}, {"smiles": "O=C(COC(=O)CCOc1ccccc1)Nc1cc(S(=O)(=O)N2CCCCC2)ccc1Cl", "activity change, negative = inhibition": "5.19%"}, {"smiles": "COc1ccccc1C(=O)NC(CCSC)C(=O)N1CCN(C/C=C/c2ccccc2)CC1", "note": "(stereo not drawn)", "activity change, negative = inhibition": "6.22%"}, {"smiles": "O=C(NC(=S)Nc1ccccc1N1CCCCC1)c1ccc(F)cc1", "activity change, negative = inhibition": "-7.72%"}, {"smiles": "Cc1ccc(S(=O)(=O)NCCC(=O)OCC(=O)N(C)c2ccccc2)cc1", "activity change, negative = inhibition": "7.6%"}, {"smiles": "O=C(NCCCn1ccnc1)C(=O)NCC1OCCN1S(=O)(=O)c1cc(F)ccc1F", "note": "(stereo not drawn)", "activity change, negative = inhibition": "-87.4% (active)"}, {"smiles": "COc1cc(OC)c(C(=O)OCC(=O)N2CC(=O)Nc3ccccc32)cc1OC", "activity change, negative = inhibition": "11.6%"}, {"smiles": "Cc1ccc(C(=O)N/N=C/c2cccc3ccccc23)cn1", "activity change, negative = inhibition": "2.62%"}, {"smiles": "CCOC(=O)c1cccc(NC(=O)C2CCN(c3ncnc4c3nc3n4CCCCC3)CC2)c1", "activity change, negative = inhibition": "-72.4% (active)"}, {"smiles": "Cc1cc(F)ccc1S(=O)(=O)N1CCCOC1CNC(=O)C(=O)NCCC1=CCCCC1", "note": "(stereo not drawn)", "activity change, negative = inhibition": "-4.13%"}, {"smiles": "CC1(c2nnc(Cc3ccccc3)o2)CC(c2ccccc2F)=NO1", "note": "(stereo not drawn)", "activity change, negative = inhibition": "-1.4%"}]}]}
